About 79,000 compounds went through this panel and 15% of them were active in at least one assay; those are over-represented in the sample as a whole. Calls of active or inactive are those of the source. Cut-off read from the data, not from the text of the source: active = growth inhibition above about 70%; inactive = the rest. Where a SMILES comes first, the peptide text is derived from it. [ ]: non-standard residue; d: D form. The star is where a group is joined. ξ: configuration not given here. NMeY = CN[C@@H](Cc1ccc(O)cc1)C(=O)O; Cbz = O=C(OCc1ccccc1)*; ξA = CC(N)C(=O)O

The assay is described as follows: NCI Yeast Anticancer Drug Screen. Data for the bub3 strain (AID 167). The conditions noted are these: S. cerevisiae bub3 mutant strain, at 50.0 µM, stronger effect = higher value. An outline of the steps: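 Growth of a checkpoint-deficient yeast mutant is measured after compound exposure. Values represent inhibition relative to vehicle.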
As to `Oc1cccc(NCNC2Nc3ccccc3N2)c1`, the growth inhibition is 9.7% (inactive).

With `CCCCCCC1CCC(=O)CC1`, the growth inhibition was -7.3% (inactive).

Turning to `CCOS(=O)(=O)CC(C)C(C)C` (stereo not given), the growth inhibition was -5.65% (inactive).

Turning to `O=c1[nH]/c(=C/c2ccc3c(c2)OCO3)c(=O)[nH]/c1=C/c1ccc2c(c1)OCO2`, the growth inhibition is -34.4% (inactive).

In the case of `Nc1nc(C(=O)O)c(N=Nc2ccccc2)c(=O)[nH]1`, the growth inhibition is -16.1% (inactive).

Consider `COc1ccc2c(c1)CCC1=C2CC2C(=O)C1(C)CCC2(C)OC(C)=O` (stereo not given), for which the growth inhibition was 10.1% (inactive).

Consider `COc1ccc(-c2cc(=O)c3cc(C)c(C)c(C#N)c3o2)cc1`, for which the growth inhibition was -29.9% (inactive).

Consider `CCC(C(=O)O)C(=O)O`, for which the growth inhibition was -7.75% (inactive).

For the compound `O=C(Nc1cc(C(F)(F)F)ccc1Cl)c1ccccc1F`, the growth inhibition was 34.9% (inactive).

Regarding `Nc1nc(-c2ccccc2)cc(-c2cc(Cl)ccc2O)n1`, the growth inhibition was 6.4% (inactive).

In the case of `O=C1NC(Cc2ccc(O)cc2)C(=O)N1c1ccccc1O` (stereo not given), the growth inhibition was -6.9% (inactive).

Regarding `CC1=NN(C(=O)c2ccc(Cl)cc2)C(=O)/C1=C/c1ccco1`, the growth inhibition is -2.7% (inactive).

In the case of `CC1CCC2C(C)C3C(CC4C5CC=C6CC(O)CCC6(C)C5CCC43C=O)N2C1` (stereo not given), the growth inhibition is 3.9% (inactive).

`ClC(c1ccccc1)c1cccc2ccccc12` (stereo not given): the growth inhibition was 11.8% (inactive).

`O=C(O)CNc1ncnc2[nH]ncc12`: the growth inhibition was -8.1% (inactive).

On to `C=C(CN(CC)CC)C1(c2ccccc2)CC2(CCCC2)C(=O)O1` (stereo not given), for which the growth inhibition was 10.2% (inactive).

As for `CCOC(=O)c1c(C)c2c(n1C)CCC(C(=O)OCC)C2=O` (stereo not given), the growth inhibition was 4.6% (inactive).

`O=C(NNC(O)C(F)(F)F)c1ccccc1` (stereo not given): the growth inhibition is 11.2% (inactive).

Regarding `CCC(C)CCC(=O)C(C)C=O` (stereo not given), the growth inhibition was -6.2% (inactive).

In the case of `O=C(/C(=C/c1ccc(Cl)cc1)c1ccccc1)c1ccccc1`, the growth inhibition was -21.1% (inactive).

Regarding `O=C(NNC(=S)Nc1ccc(Cl)cc1)C12CC3CC(CC(C3)C1)C2`, the growth inhibition is 30.8% (inactive).

As for `O=c1cc(NCc2c(Cl)cccc2[N+](=O)[O-])[nH]c(=O)[nH]1`, the growth inhibition is 15% (inactive).

With `OCC1CCCC(n2cnc3c(=S)nc[nH]c32)O1` (stereo not given), the growth inhibition is -42.2% (inactive).

As for `COc1cc(CC2C(=O)OCC2C2(c3ccc4c(c3)OCO4)SCCCS2)cc(OC)c1OC` (stereo not given), the growth inhibition is 3.2% (inactive).

On to `COc1ccc(C[C@@H](C(=O)N[C@@H](C)C(N)=O)N(C)C(=O)[C@@H]2CCCN2C(=O)[C@H](CC(C)C)NC(=O)C(C)NC(=O)OCc2ccccc2)cc1` (stereo not given in full) (Cbz-[ξA]LP[NMeY](Me)A-NH2), for which the growth inhibition was -38.2% (inactive).

Regarding `CC1=COC(=O)[C@@H]2[C@@H](C)CC[C@@H]12`, the growth inhibition is 6.05% (inactive).

In the case of `C=C(C)CC1CC(=O)OC1=O` (stereo not given), the growth inhibition was -9.8% (inactive).

With `CNCCC(C(=O)O)c1ccccc1` (stereo not given), the growth inhibition was -2.6% (inactive).

On to `COc1ccc(OC)c(-c2nc3ccccc3c(=O)[nH]2)c1`, for which the growth inhibition is 22.8% (inactive).

Regarding `Nc1ccc2c(c1)NCC2`, the growth inhibition was -14.9% (inactive).

For the compound `CSc1[nH]c2ncnc(Cl)c2c1C#N`, the growth inhibition is -27.3% (inactive).

For `COc1ccc(Nc2nc(C#N)c(N)s2)cc1`, the growth inhibition is -27% (inactive).

As to `OC12CC/C(=N/OCc3ccccc3)CC1c1ccccc12` (stereo not given), the growth inhibition was -36.1% (inactive).

On to `O=C(O)c1ccccc1C(=O)OCc1ccccc1`, for which the growth inhibition was 8.25% (inactive).

On to `O=C(CCl)OCC(CCl)OC(=O)CCl` (stereo not given), for which the growth inhibition is 41.6% (inactive).

Regarding `Cn1cnc2c(Cl)ncnc21`, the growth inhibition is -0.55% (inactive).

In the case of `CC1CCCC(C(O)(C(=O)O)C2CCCCC2)C1` (stereo not given), the growth inhibition was 13.1% (inactive).

Regarding `CC(C(=O)O)C(C)C(=O)Nc1ccccc1` (stereo not given), the growth inhibition is 1.5% (inactive).

For `COC(=O)C(=O)C1(c2ccccc2)CCCC(CN(C)C)=C1O` (stereo not given), the growth inhibition is -2.65% (inactive).

As for `[Cl][Bi]([O]c1ccccn1)[O]c1ccccn1`, the growth inhibition was 28.6% (inactive).

Values taken from PubChem BioAssay (NCI).
